The results in this text go back to PubChem BioAssay (NCI).

Structures are written as SMILES. Compounds without any hit were thinned out: in the full panel of roughly 83,000, 20% have a hit.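 Step 1: grow cells in 96-well plates. Step 2: add test compound at a single concentration. Step 3: incubate 48 h. Step 4: record percent growth.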 Values without a mark were called inactive. The source made the active and inactive calls. The calls were made as follows: active = growth percent below 10; inactive = the rest.

What all share (experiment): NCI-60 one-dose screen, 48 h (100 = growth as untreated, 0 = no growth, -100 = all killed)
The subject of experiment [1] is HCT-15 colon. Particulars: 10 µM unless noted.
In experiment [2] the test system is HT29 colon. The conditions noted are these: 10 µM unless noted.
Experiment [3] deals with SNB-75 CNS. Particulars: 10 µM unless noted.
Experiment [4] concerns SNB-19 CNS. Particulars: 10 µM unless noted.
The subject of experiment [5] is U251 CNS. Particulars: 10 µM unless noted.
Experiment [6] deals with PC-3 prostate. The conditions noted are these: 10 µM unless noted.
For experiment [7], the system named is SK-MEL-5 melanoma. The conditions noted are these: 10 µM unless noted.
The test system of experiment [8] is UACC-62 melanoma. Particulars: 10 µM unless noted.
In experiment [9] the test system is LOX IMVI melanoma. Particulars: 10 µM unless noted.
Experiment [10] has as its system SK-MEL-28 melanoma. Particulars: 10 µM unless noted.
The subject of experiment [11] is SK-MEL-2 melanoma. The conditions noted are these: 10 µM unless noted.
Experiment [12] has as its system EKVX NSCLC. The conditions noted are these: 10 µM.
The subject of experiment [13] is SN12C renal. Particulars: 10 µM unless noted.
The subject of experiment [14] is UO-31 renal. Particulars: 10 µM unless noted.
Experiment [15] has as its system TK-10 renal. Particulars: 10 µM unless noted.
Experiment [16] concerns ACHN renal. Particulars: 10 µM unless noted.
Experiment [17] has as its system CAKI-1 renal. Particulars: 10 µM unless noted.
In experiment [18] the test system is A498 renal. Particulars: 10 µM unless noted.
The test system of experiment [19] is CCRF-CEM leukemia. The conditions noted are these: 10 µM.
In experiment [20] the test system is MOLT-4 leukemia. Particulars: 10 µM unless noted.

Regarding `c1ccc(Nc2ccccn2)cc1`, the growth in experiment [1] was 96.2%; in experiment [2], 99.4%; in experiment [3], 118%; in experiment [4], 98.9%; in experiment [5], 103%; in experiment [6] it was 102%. Besides, the growth was 106% in experiment [7]; 93.7% in experiment [8]; 102% in experiment [9]; 112% in experiment [10]; 102% in experiment [11]; 108% in [12]. The growth in [13] was 94.6%; in [14] it was 88%; in [15], 95.5%; in [16], 106%; in experiment [17], 101%; in experiment [18] it was 122%. Also, the growth was 85% in experiment [19] and 84% in experiment [20].

As to `CCC1(CC)C(OC)NC(Br)=C(C#N)C1(C#N)C(N)=O` (stereo not given), the growth was 114% in experiment [1]; 105% in [2]; 99.3% in [3]; 110% in experiment [4]; 104% in [5]; 107% in experiment [6]. Further, the growth in experiment [7] was 109%; in [8], 99.5%; in [9], 101%; in experiment [10], 114%; in [11], 102%; in [12], 103%. Also, the growth in experiment [13] is 106%; in experiment [14] it was 85.2%; in experiment [15], 118%; in experiment [16] it was 108%; in [17], 117%; in experiment [18] it was 114%. Besides, the values for the growth in experiment [19] and in [20] were 100% and 88.4%, respectively.

`CCC(C)C1NC(=O)C(CC(C)C)NC(=O)C(C)NC(=O)C(C(C)C)NC(=O)C(CCCCN)NC(=O)C(CC(C)C)NC(=O)C(C(C)C)NC(=O)[C@H](C)NC(=O)C(C(C)CC)NC(=O)C(CCCN=C(N)N)NC(=O)C(CCCCN)NC(=O)C(CCCN=C(N)N)NC(=O)C(CCCCN)NC(=O)C([C@H](C)CC)NC(=O)C(CCCCN)NC1=O` (stereo not given in full): the growth in experiment [1] was 26.7%; in experiment [2], 3.41% (active); in experiment [3], 28.8%; in [4], 17.4%; in [5], 3.51% (active); in experiment [6], -4.78% (active). In addition, the growth was 1.67% (active) in experiment [7]; 21.3% in experiment [8]; 35.4% in experiment [9]; 41.3% in experiment [10]; 37.3% in experiment [11]; 15.3% in experiment [12]. Also, the growth in experiment [13] is 10.9%; in experiment [14] it was 21.8%; in [15], 20.2%; in [16], 3.41% (active); in experiment [17] it was 8.2% (active); in [18] it was 20.8%. Besides, the results for the growth in experiment [19] and in [20] were 8.98% (active) and -6.28% (active), respectively.

With `COc1cc(NC(=O)CSc2nc3ccc(Cl)cc3c(=O)n2-c2ccc(F)cc2)cc(OC)c1OC`, the growth in experiment [1] was 84.5%; in [2] it was 97.9%; in experiment [3], 72.6%; in experiment [4], 82.2%; in [5] it was 82.1%; in [6], 73%. Further, the growth was 73.9% in experiment [7]; 71.3% in experiment [8]; 73.5% in experiment [9]; 95.4% in experiment [10]; 92.6% in experiment [11]; 67.8% in [12]. Besides, the growth in experiment [13] was 78.7%; in experiment [14], 40.6%; in experiment [15] it was 97.8%; in [16] it was 85.6%; in experiment [17], 71.5%; in experiment [18] it was 34.8%. Besides, the growth in experiment [19] was 94%; in [20], 61.8%.

Regarding `COc1cccc(Cn2cc3c(c2)-c2oncc2CC3)c1`, the growth in experiment [1] is 18.7%; in [2], 9.25% (active); in experiment [3], 25.2%; in experiment [4], 39.4%; in experiment [5], 31.7%; in [6], 27.4%. The growth was 6.37% (active) in experiment [7]; 46.2% in experiment [8]; 34.7% in [9]; 51.9% in experiment [10]; 35.5% in experiment [11]; 27.2% in [12]. For the same compound, the growth in [13] was 34.5%; in experiment [14], 38.8%; in [15] it was 69.4%; in experiment [16], 42.7%; in [17], 13.9%; in [18] it was 36.4%. The growth in [19] was 15.2%; in experiment [20], 26.6%.

Turning to `CC1=C[C@@H]2c3c(c(O)c(O)c4oc5cc(O)cc(O)c5c(=O)c34)[C@@H](c3cc(O)c(O)c4oc5cc(O)cc(O)c5c(=O)c34)[C@@H]2C(C)(C)C1`, the growth in [1] was 25.4%; in [2], -19.6% (active); in [3], 16.7%; in experiment [4] it was 7.8% (active); in experiment [5] it was -8.73% (active); in experiment [6], 2.82% (active). Moreover, the growth is -78% (active) in experiment [7]; -61.5% (active) in experiment [8]; -98.2% (active) in experiment [9]; -1.44% (active) in experiment [10]; -22.2% (active) in [11]; 8.51% (active) in experiment [12]. The growth in [13] is 2.58% (active); in experiment [14], -10.2% (active); in experiment [15] it was 13.8%; in experiment [16] it was 12.4%; in experiment [17] it was 19.8%; in [18], -14% (active). For the same compound, the values for the growth in [19] and in experiment [20] were 3.51% (active) and 4.1% (active), respectively.
